# High-throughput results (PubChem BioAssay)
# In the library only some 0.97% were active in any assay of this set; here they are far more common.
# GASC-1 inh – inhibitors of GASC-1 histone demethylase, primary screen, biochemical, fluorescence, DELFIA europium; inhibition, % at 2.35 µM; Lysine-specific demethylase 4C (Homo sapiens), Q9H3R0; GST-JMJD2C(1-420) H3K9me3 demethylation; AID 2099, 2009; 0.069% of 330,000 active;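 active = more than half of a compound's replicate wells show inhibition beyond 50%, single wells judged on their own value; inconclusive = some, but no more than half, of replicates pass 50% inhibition; inactive = no replicate passes 50% inhibition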;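 also: signal counts dimethyl H3K9 product captured on neutravidin plate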
# Target sequence (Q9H3R0 1-420 limits assumed): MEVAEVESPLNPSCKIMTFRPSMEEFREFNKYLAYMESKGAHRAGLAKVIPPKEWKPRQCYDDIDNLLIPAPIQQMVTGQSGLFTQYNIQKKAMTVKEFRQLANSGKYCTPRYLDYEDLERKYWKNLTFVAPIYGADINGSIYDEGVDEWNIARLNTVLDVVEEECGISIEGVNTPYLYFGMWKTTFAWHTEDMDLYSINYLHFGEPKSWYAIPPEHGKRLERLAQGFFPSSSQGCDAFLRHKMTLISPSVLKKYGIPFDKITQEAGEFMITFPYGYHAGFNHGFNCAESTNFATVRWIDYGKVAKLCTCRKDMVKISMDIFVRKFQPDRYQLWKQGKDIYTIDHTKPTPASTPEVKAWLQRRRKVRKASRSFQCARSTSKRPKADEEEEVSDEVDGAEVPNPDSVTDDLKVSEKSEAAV
# LAP4 TOR yeast – modulators of LAP4-GFP expression in yeast, primary screen, S. cerevisiae, multiplex flow cytometry, MLPCN library. 3 h; median GFP as percent of DMSO wells. GFP response vs DMSO, % at 10 µM. 0.34% of 320,000 active. AID 2023, 2009;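 active = GFP response vs DMSO above a set limit, about the screen mean plus 3 SD, cut at about 150% in these data; inconclusive = under 70 cell events counted for the yeast strain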
# CIT2 TOR yeast – modulators of CIT2-GFP expression in yeast, primary screen, S. cerevisiae, GFP fusion, multiplex flow cytometry, MLPCN library; S. cerevisiae CIT2-GFP strain, 3 h; 100 means same as DMSO wells; GFP response vs DMSO, % at 10 µM; AID 2029, 2009; 0.065% of 320,000 active;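 active = GFP response relative to DMSO above a set limit, near the screen mean plus 3 SD, cut at about 150% in these data; inconclusive = Fewer than 70 cells measured for a yeast strain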;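 also: ratio of well median GFP fluorescence to mean of DMSO wells on the plate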
# RPL19A TOR yeast – RPL19A-GFP expression modulators in yeast, primary screen, cell-based, S. cerevisiae, multiplex flow cytometry, MLPCN; S. cerevisiae RPL19A-GFP strain, 3 h; stronger effect = lower value; percent response vs DMSO, % at 10 µM; 0.3% of 330,000 active;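 active = percent response vs DMSO below 50%; inconclusive = fewer than 70 events counted for the yeast strain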;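 also: median channel GFP fluorescence of the barcoded RPL19A-GFP strain; lower means less RPL19A-GFP as with rapamycin TOR inhibition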
# AGP1 TOR yeast – modulators of AGP1-GFP expression in yeast TOR pathway, primary screen, cell-based, multiplex flow cytometry, S. cerevisiae, MLPCN library | GFP response vs DMSO, % at 10 µM | 0.02% of 320,000 active | 3 h; GFP as percent of DMSO wells | AID 2066, 2009;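 active = GFP response relative to DMSO above a set limit, near screen average plus 3 SD, cut at about 150% in these data; inconclusive = fewer than 70 cells counted for the yeast strain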;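 also: median GFP channel fluorescence of the gated AGP1 strain per well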
# MEP2 TOR yeast – modulators of MEP2-GFP levels in yeast, primary screen, S. cerevisiae, multiplex flow cytometry, MLPCN library; S. cerevisiae MEP2-GFP strain, 3 h; 100% = DMSO control level; GFP response vs DMSO, % at 10 µM; 0.51% of 330,000 active; AID 2016, 2009;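 active = GFP response versus DMSO above a set limit, roughly screen mean plus 3 SD, cut at about 180% in these data; inconclusive = fewer than 70 cells counted for a yeast strain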;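 also: median GFP fluorescence of the barcode-gated MEP2-GFP cells per well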
# A number is an active result; 0 = inactive; ? = inconclusive; - = no result given; [ ] = remark or other dose.
SMILES,GASC-1 inh,LAP4 TOR yeast,CIT2 TOR yeast,RPL19A TOR yeast,AGP1 TOR yeast,MEP2 TOR yeast
O=S(=O)(c1ccc(N2CCC(c3ccc(Cl)cc3)=N2)cc1)N(CCO)CCO,0,0,?,0,0,230[may fluoresce violet]
CN(C)CCCNc1cc(C(C)(C)C)nc2c(-c3ccc(Cl)cc3)cnn12,0,186.2,0,0,0,0
COc1cccc(/C=N/NC(=O)Cn2cnc3c2c(=O)n(C)c(=O)n3C)c1OC,0,0,0,0,0,0
COc1ccc(CNCc2ccc3ccccc3c2)c(OC)c1,0,0,0,0,0,0
CCCC(=O)Nc1cccc(NC(=O)c2ccccc2Br)c1,0,0,?,34[may fluoresce violet],?,286[may fluoresce violet]
O=C(NC(=S)Nc1ccc(O)cc1)c1ccccc1Cl,0,0,0,0,0,0
COc1ccc2[nH]cc(CCNC(=O)C3CCCO3)c2c1 (centres undefined),0,0,0,0,0,0
CCc1ccc(C2=NN(C(C)=O)C(c3ccco3)C2)cc1 (centres undefined),0,156[may fluoresce violet],?,43[may fluoresce violet],?,0
COc1ccc(C(O)(CCN2CCOCC2)c2ccccc2)cc1 (centres undefined),0,0,0,0,0,0
S=C(Sc1ccc(Cl)cc1)Sc1ccc(Cl)cc1,0,150,0,0,0,0
NC(=O)c1nsc(C(=O)N(CC(=O)NCc2ccccc2)c2ccc(F)cc2)c1N,0,0,?,0,0,309[may fluoresce violet]
Cn1c(CN(O)S(=O)(=O)c2ccc(Cl)cc2)nnc1C(F)(F)F,0,0,154[may fluoresce green],0,0,0
Cc1cccn2c(=O)c3cc(C(=O)NCCN4CCOCC4)c(=N)n(CCCN4CCOCC4)c3nc12,0,0,?,0,0,224[may fluoresce violet]
Cc1cccc(C(=O)O/N=C(\N)c2cccc([N+](=O)[O-])c2)c1,0,0,0,0,0,0
COC(=O)CCCC1=CC2=CC(=O)C(C)(OC(=O)c3ccco3)C(=O)C2=CO1 (centres undefined),0,-,-,-,-,-
Cc1ccc2c(c1)[C@H]1[C@H](CO2)[C@H](c2ccccc2)[C@]2(C)C(=O)Nc3cc(F)ccc3C(=O)N12,-,0,0,0,0,0
N/C(=N\OC(=O)c1cccc([N+](=O)[O-])c1)c1cccnc1,0,0,?,24[may fluoresce violet],?,215[may fluoresce violet]
O=C(c1cccc([N+](=O)[O-])c1)N1CCCC(C(=O)N2CCc3ccccc3C2)C1 (centres undefined),0,0,0,0,0,0
CCCn1c(=O)c2ccccc2n2c(SC(C)C(N)=O)nnc12 (centres undefined),0,0,?,33[may fluoresce violet],?,198[may fluoresce violet]
CC1CCc2c(sc(NC(=O)c3cccs3)c2C(=O)O)C1 (centres undefined),0,0,0,0,0,0
CN1CCN(c2nc3ccccn3c(=O)c2/C=C(\C#N)S(=O)(=O)c2ccc(Cl)cc2)CC1,90,-,-,0,-,0
Cc1noc(C)c1NC(=O)N(C)C[C@H]1Oc2ccc(NS(=O)(=O)c3cccs3)cc2C(=O)N([C@H](C)CO)C[C@@H]1C,0,-,-,-,-,-
O=C(CCCCCNC(=S)Nc1ccc(Cl)cc1)C[N+](=O)[O-],0,0,0,0,0,0
O=C(NC(C1CC1)C1CC1)C1CCC(=O)N(CCCN2CCCC2=O)C1 (centres undefined),0,0,0,0,0,0
O=C(Cc1ncon1)Nc1ccc(F)c(F)c1F,0,0,?,33.2[may fluoresce violet],?,185.5[may fluoresce violet]
O=C(COc1ccc(Br)cc1)Nc1ccc(-c2nnc(-c3ccco3)o2)cc1,0,0,?,48[may fluoresce violet],0,177[may fluoresce violet]
COc1ccccc1CNC(=O)CCS(=O)(=O)c1ccc2c(c1)CCN2C(C)=O,0,0,0,0,0,0
CS(=O)(=O)N1CCc2cc(C(=O)Nc3ccc(COCC(F)(F)F)cc3)ccc21,0,0,155,0,0,0
